The list is not random: actives were taken first. Their share in the collection is about 9.3%.
Rab9 prom act: activates the Rab9 promoter. Huh7 Rab9 promoter-luciferase reporter, luminescence, 24 h. Potency, µM (titrated, usually from 9.22 µM), for the others: at the highest dose activation, negative = inhibition, hits mostly activators. actives 2.8% (n = 320,000); further: % of control where 0% means no effect; nearly all actives have a fitted effect of over 60% in size
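Promoter activation is measured as luciferase luminescence in Huh7 cells stably transfected with a Rab9 promoter–luciferase construct, following 24 h compound exposure at 37 °C and 10 min reagent incubation at ambient temperature.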
SMN2 splice enh: increases expression of the SMN2 splice variant; HEK293 SMN2-luciferase splicing reporter, luminescence, 30-36 h; Potency, µM (highest dose often 46.1 µM), without a hit: at the highest dose activity change, positive = activation, most hits filed as activators; actives 2.8% (n = 210,000); AID 1458; further: % of control where 0% means no effect; nearly all actives have a fitted effect of over 55% in size
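HEK293 cells carry an SMN2 minigene-luciferase reporter in which exon 7 inclusion puts luciferase in frame. Cells were seeded at 2000 cells/well, attached for 10-12 hours, then exposed to compounds for 30-36 hours at 37C before ONE-Glo luminescence.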
ELG1 DNA repair: ELG1-dependent DNA repair inhibition | HEK293T ELG1-luciferase reporter, luminescence, 16 h; DNA damage induced by 5-fluorouridine | Potency, µM (top dose mostly 46.1 µM), without a hit: at the highest dose activity change, negative = inhibition, hits mostly inhibitors | actives 2.3% (n = 330,000); further: on the % scale 0 is the no-effect control and ±100 the full control effect; nearly all actives have a fitted effect of over 55% in size
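Cells (2,000 per well) received 5-fluorouridine plus test compound or DMSO and were incubated 16 hr at 37 °C, 5% CO2. Luciferase activity was read by luminescence 30 min after ONE-Glo addition; signal suppression marked inhibition of damage-induced ELG1 function.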
NPC1 promoter act: activators of NPC1 promoter; Potency, µM (highest dose often 9.22 µM), for the others: top-dose activation, hits mostly activators; Huh7 NPC1 promoter luciferase reporter, 24 h; actives 2.4% (n = 320,000); further: % of control where 0% means no effect; nearly all actives have a fitted effect of over 60% in size
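Readout is luciferase luminescence, reflecting NPC1 promoter activation in stably transfected Huh7 cells after 24 h compound exposure at 37 °C in reduced-serum medium with 10% FBS.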
FLuc modulator: firefly luciferase modulation, counter-screen for miR-21 project; Potency, µM (top dose mostly 57.5 µM), without a hit: at the top dose activity change, negative = inhibition, hits mostly inhibitors; AID 588342; purified FLuc, Km substrates, luminescence inhibition; actives 6.9% (n = 360,000);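 further: plate controls were vehicle for no effect and reference inhibitor for full effect; nearly all actives have a fitted effect of over 55% in size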
Target sequence (P08659 whole entry, looked up): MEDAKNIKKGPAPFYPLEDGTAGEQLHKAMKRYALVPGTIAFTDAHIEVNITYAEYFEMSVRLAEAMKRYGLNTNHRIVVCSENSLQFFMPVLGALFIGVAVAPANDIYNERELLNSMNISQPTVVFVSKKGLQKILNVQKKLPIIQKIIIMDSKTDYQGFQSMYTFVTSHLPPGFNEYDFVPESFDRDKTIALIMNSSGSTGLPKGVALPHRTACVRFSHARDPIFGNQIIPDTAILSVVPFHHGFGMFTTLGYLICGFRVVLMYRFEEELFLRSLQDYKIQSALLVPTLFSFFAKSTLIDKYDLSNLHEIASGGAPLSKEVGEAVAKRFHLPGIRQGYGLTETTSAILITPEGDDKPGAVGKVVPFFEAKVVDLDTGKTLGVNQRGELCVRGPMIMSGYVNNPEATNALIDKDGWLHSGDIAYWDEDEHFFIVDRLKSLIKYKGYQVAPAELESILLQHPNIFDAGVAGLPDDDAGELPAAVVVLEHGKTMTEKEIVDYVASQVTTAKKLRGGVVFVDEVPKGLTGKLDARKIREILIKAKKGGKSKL
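Biochemical qHTS of compounds, final roughly 60 µM downward over six points, against 10 nM purified firefly luciferase using Km concentrations of substrates (10 uM D-luciferin, 10 uM ATP) in Tris acetate pH 7.5 buffer; luminescence output.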
ELG1 genotox: induces genotoxicity in HEK293T cells with luciferase-tagged ELG1 | HEK293T ELG1-luciferase reporter, luminescence, 16 h | Potency, µM (doses to about 46 µM), for the others: top-dose activity change, positive = activation, actives largely listed as activators | actives 1.3% (n = 330,000); further: % of control where 0% means no effect; nearly all actives have a fitted effect of over 60% in size
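HEK293T cells expressing luciferase-tagged ELG1 were exposed to compound or DMSO vehicle for 16 hr at 37 °C and 5% CO2. Luciferase activity was then measured with ONE-Glo after 30 min at room temperature.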
Starred values were filed as active, the others as inactive; ? = inconclusive; nt = no result given; [ ] = remark or other dose. The call rests on the fitted dose curve; in most records, active means well fitted curve in the direction sought with a large enough effect; inconclusive means small, poorly fitted or top-dose-only effect, or another doubt; inactive means no such curve, though single readings can be large; an effect the other way counts as inactive or inconclusive. Potency means the concentration at half of the fitted maximal effect.

SMILES | Rab9 prom act | SMN2 splice enh | ELG1 DNA repair | NPC1 promoter act | FLuc modulator | ELG1 genotox
Cc1nnc(SCc2ccccc2)[nH]c1=O | 3% | nt | -5% | -1% | ? | -1%
NC(N)=Nc1nc2ccc([N+](=O)[O-])cc2[nH]1 | 0% | -4%[9.22 µM] | 0% | 4% | -7% | 6%
O=C(COC(=O)c1ccc(Br)cc1)NCCC1=CCCCC1 | -2% | -3% | 7% | -3% | 3% | 3%
Cc1ccc(NC(=O)/C(C#N)=C/c2cccs2)c(C)c1 | 3.5µM* | 13µM* | ? | 2µM* | -15% | ?
Cc1nnc(SCc2ccc(C(=O)Nc3cc(Cl)ccc3C)cc2)s1 | -6% | -29% | -1% | -1% | 15µM* | 0%
O=C1C2C(C(=O)N1c1ccc3c(c1)OCO3)C1C=CC2C12CC2 (configuration not stated) | 3% | -5% | ? | -2% | 17µM* | 0%
CC(=O)N1CCc2c(sc(NC(=O)c3ccc([N+](=O)[O-])o3)c2C#N)C1 | 4µM* | 11µM* | ? | ? | ? | ?
COc1cc(C(=O)OCC(=O)N2CCCCC2C)cc(NC(=O)c2cccs2)c1OC (configuration not stated) | -6% | -18% | 18µM* | 0% | -2% | -8%
Cc1ccc(/C=C(\C#N)C(=O)NC(C)C)o1 | 5% | 3% | ? | -1% | -1% | -3%
COc1ccc(CNC(=O)Nc2cccc(Cl)c2)cc1 | ? | nt | ? | 2.5µM* | ? | ?
Cc1ccccc1C(=O)NNC(=O)c1ccc(F)cc1 | 20% | 3% | ? | 2% | -15% | 13%
CCc1cc2c(-c3ccccc3)cc(=O)oc2cc1OCC(=O)NCC1CCC(C(=O)O)CC1 (configuration not stated) | -4% | nt | ? | -5% | ? | 17%
COc1cccc(C(=O)Nc2ccc(NC(=O)Cc3ccccc3)cc2)c1 | 5% | nt | 2% | 2% | 0% | 13%
CCOC(=O)c1c(-c2cccs2)csc1NC(=O)c1ccncc1 | 3% | -11% | ? | -1% | -1% | 1%
COc1ccccc1CCN=C(N)NS(=O)(=O)c1ccc(C)c(C)c1 | 0% | nt | -4% | 1% | 0% | -4%
NC(=O)c1ccsc1NC(=O)c1coc2ccccc2c1=O | 2µM* | 11µM* | ? | ? | 2.4µM* | 7.3µM*
Cc1ccc2[nH]c(=O)c(CN(C)C(=O)c3cccs3)cc2c1 | -1% | -9% | ? | 9% | -7% | 7%
CC1CCC(N2CC(=O)N(C3CCCC3)C(c3ccc(Cl)cc3)C2=O)CC1 (configuration not stated) | nt | nt | nt | nt | -6% | nt
CC(=O)c1cccc(NC(=O)c2ccc(NS(C)(=O)=O)cc2)c1 | 6% | 11% | ? | 2% | -19% | 1%
O=C(O)c1ccc(Nc2nc3ccccc3n3cnnc23)cc1 | nt | 0% | nt | nt | 7.6µM* | nt
O=C(CN1CCN(C(=O)CCC(=O)N2CCC(c3ccccc3)=N2)CC1)Nc1ccc(F)cc1 | 0% | nt | ? | -1% | 0% | -2%
O=C(c1noc2c1CSc1ccccc1-2)N1CCN(c2ccc(Cl)cc2)CC1 | 0% | nt | 20% | 1% | -4% | 1%
Cc1cc(C)nc(SC/C=C/c2ccccc2)n1 | 12% | nt | ? | 11% | ? | 11%
N#C/C(=C\Nc1ccccn1)C(=O)C1CC1 | nt | -7%[9.22 µM] | nt | nt | nt | nt
O=c1cc(O)nc(-c2ccccc2)s1 | 4% | 3% | 2% | -2% | -12% | -3%
SMILES | Rab9 prom act | SMN2 splice enh | ELG1 DNA repair | NPC1 promoter act | FLuc modulator | ELG1 genotox
CCOC(=O)c1nn(-c2ccc3ccccc3c2)cc1O | 23% | 13% | ? | ? | 8.5µM* | 15µM*
COc1ccc(OCC(=O)Nc2ccc(N3CCN(C(=O)c4ccccc4)CC3)c(Cl)c2)cc1 | -18% | nt | 12µM* | -17% | -1% | -20%
COc1ccc(-c2cc(C(=O)N3CCCCCC3)c3ccccc3n2)c(OC)c1 | -2% | nt | ? | -6% | -11% | -16%
CC1=C(C(=O)OCCOc2ccccc2)C(c2ccsc2)NC(=O)N1C (configuration not stated) | -1% | -64% | 23µM* | -4% | -11% | -1%
C=CCc1ccc(OCCOc2cccc3ccc(C)nc23)c(OC)c1 | 3% | 7% | 6% | -2% | 11µM* | -6%
Cc1cccc(OCCCC(=O)Nc2ccc(S(=O)(=O)Nc3nccs3)cc2)c1C | -3% | nt | -7% | 0% | -1% | -1%
Cc1ccc(NC(=O)C(NCc2ccccn2)c2ccccc2)cc1 (configuration not stated) | 2% | -13% | ? | 3% | 17µM* | 20%
CCN(CC(=O)Nc1c(F)cccc1F)C(=O)CNC(=O)c1sc2ccccc2c1Cl | 2% | nt | 0% | -3% | 1% | 2%
Cc1cc2ccccn2c1C(=O)c1ccc(Cl)cc1 | 15% | -14% | ? | 3% | ? | -4%
Cc1cc(Br)ccc1OCc1nc(-c2cccnc2)no1 | ? | ? | ? | 29% | ? | 21µM*
COc1ccccc1C1=NC(c2ccc(F)cc2)N=C1C (configuration not stated) | ? | 23% | -6% | 20% | ? | 14%
COc1ccccc1CN(C)C(=O)c1cc(-c2cccs2)nc2ccccc12 | -5% | nt | ? | -7% | -2% | -30%
O=C(NCCOc1ccccc1)c1ccc2c(c1)OCO2 | 0.28µM* | 2.5µM* | ? | 0.28µM* | 0.76µM* | ?
O=C(N/N=C/c1ccc([N+](=O)[O-])o1)c1cc2ccccc2o1 | -34% | nt | ? | -10% | -12% | -1%
Cc1cc(C(=O)CSc2nnc(-c3ccc(OC(F)F)cc3)o2)c(C)n1Cc1cccs1 | -3% | 12% | 3% | -4% | 0% | 0%
Oc1cc(-c2ccc(N3CCCCC3)nc2)cc2cccnc12 | 4% | nt | ? | 10% | ? | 18µM*
CC(=O)c1ccc(S(=O)(=O)Nc2cccc(-c3ccc(N4CCCC4)nn3)c2)cc1 | nt | nt | nt | nt | 9.5µM* | nt
Cc1ccccc1N1C(=O)c2ccccc2NC1c1ccncc1 (configuration not stated) | -5% | 2% | -7% | -2% | 6% | 1%
O=C(NC1CCCCC1)c1cc(-c2cccs2)on1 | 2µM* | nt | ? | 3.2µM* | ? | ?
O=C(c1ccccc1)c1ccc(Cn2cc(-c3ccccc3)nn2)cc1 | -16% | nt | ? | -11% | 13µM* | ?

Source: PubChem BioAssay
